PAFAH1B2 inh: blocks human PAF acetylhydrolase 1b catalytic subunit 2; P68402; recombinant PAFAH1B2, FP-rhodamine activity probe, fluorescence polarization; inhibition, % at 3.39 µM; 340,000 tested, 1.2% active; AID 492953;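 active = inhibition above the mean of all tested compounds plus 3 SD, cut at about 24% in these data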
Target sequence (P68402 whole entry, looked up): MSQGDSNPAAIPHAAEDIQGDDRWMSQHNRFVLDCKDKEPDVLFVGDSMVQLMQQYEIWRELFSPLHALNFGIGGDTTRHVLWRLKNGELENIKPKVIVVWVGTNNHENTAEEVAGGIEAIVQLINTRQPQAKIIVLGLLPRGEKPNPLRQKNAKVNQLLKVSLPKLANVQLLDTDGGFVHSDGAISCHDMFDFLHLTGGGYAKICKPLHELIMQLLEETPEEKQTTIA
ZTA counter: blocks Epstein-Barr virus ZTA, an EBNA-1 counter-screen; P03206; ZTA-DNA binding, fluorescence polarization; inhibition, % at 11 µM; 320,000 tested, 0.15% active; AID 2234; in the data active = inhibition above about 33%
Target sequence (P03206 whole entry, looked up): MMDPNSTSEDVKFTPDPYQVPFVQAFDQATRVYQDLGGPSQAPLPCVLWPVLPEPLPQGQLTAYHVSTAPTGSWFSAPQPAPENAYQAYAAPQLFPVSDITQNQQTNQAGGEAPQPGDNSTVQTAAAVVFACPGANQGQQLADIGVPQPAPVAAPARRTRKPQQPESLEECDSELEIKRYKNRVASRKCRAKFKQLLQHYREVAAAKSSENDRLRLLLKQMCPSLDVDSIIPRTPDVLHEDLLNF
PAFAH2 FP inh: inhibitors of human PAFAH2; 340,000 tested, 0.99% active; Q99487; recombinant PAFAH2, FP-rhodamine activity probe, fluorescence polarization; inhibition, % at 3.39 µM; AID 492956;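 active = inhibition above the mean over all tested compounds plus 3 SD, cut at about 30% in these data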;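 also: inhibitors block probe labeling of enzyme so polarization drops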
rCAG RNA binder: molecules binding r(CAG) RNA repeats; inhibition, % at 3 µM; r(CAG) RNA repeat, TO-PRO-1 dye displacement fluorescence; 370,000 tested, 1.3% active; AID 651821;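 active = inhibition above the plate cutoff, the mean of all test compounds on that plate plus 3 SD, cut at about 35% in these data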;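 also: higher means more dye released from RNA so lower well fluorescence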
EBNA-1 inh: blocks EBNA-1 binding to DNA; 300,000 tested, 0.34% active; EBNA-1 DNA binding, fluorescence polarization; inhibition, % at 14.8 µM; in the data active = inhibition above about 28%
PAFAH1B3 FP inh: blocks human PAF acetylhydrolase 1B catalytic subunit 3 | recombinant PAFAH1B3, FP-rhodamine probe, fluorescence polarization | inhibition, % at 3.39 µM | 340,000 tested, 0.28% active | AID 492972;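 active = inhibition above the screen-wide average of all tested compounds plus 3 SD, cut at about 25% in these data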
rCAG binder conf: r(CAG) RNA repeat binding, confirmation. shares compounds with rCAG RNA binder. TO-PRO-1 dye displacement fluorescence. inhibition, % at 3 µM. 4,300 tested, 70% active;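 active = inhibition above a per-plate cutoff, the mean inhibition of sample wells plus 3 SD, cut at about 35% in these data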;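 also: loss of TO-PRO-1 fluorescence as compound displaces dye from 1x1 AA loop RNA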
DNA CAG counter: disrupts DNA CAG TO-PRO-1 complex, flagging rCAG hits | shares compounds with rCAG RNA binder | d(CAG) DNA oligo TO-PRO-1 dye displacement, fluorescence | inhibition, % at 3 µM | 4,300 tested, 94% active;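 active = inhibition above its plate's cutoff, the mean test-well inhibition plus 3 SD, cut at about 4.8% in these data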;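 also: hits displace the dye from DNA and so lower well fluorescence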
dCAG dye DR: counter-screen for rCAG binders: inhibitors of DNA CAG TO-PRO-1 complex | shares compounds with rCAG RNA binder | DNA CAG/GTC duplex TO-PRO-1 dye displacement fluorescence | IC50, µM | 250 tested, 20% active | AID 686960; in the data active = IC50 below about 10 µM
Hits are given with their value; - = inactive; . = no result shown. Sampled rows, rich in hits. Any-hit rate of the full collection: about 2.9%.

SMILES	PAFAH1B2 inh	ZTA counter	PAFAH2 FP inh	rCAG RNA binder	EBNA-1 inh	PAFAH1B3 FP inh	rCAG binder conf	DNA CAG counter	others
O=C(COC(=O)c1cnc(Cl)c(Cl)c1)NC1CCCC1	.	.	.	-	.	.	.	.
CS(=O)(=O)c1ccc(C(=O)Nc2nc(-c3ccco3)c(-c3ccco3)s2)cc1	-	.	-	88	.	-	-	16
N=C1/C(=C/c2cccs2)C(=O)N=C2SN=C(SCc3ccccc3)N12	-	-	-	74.8	-	-	82.0	49.8
O=C(NN1C(=O)/C(=C/c2ccc(O)cc2)SC1=S)c1ccccc1O	-	-	-	-	-	-	.	.
O=C(Nc1ccccc1)Nc1nccs1	-	-	-	-	-	-	.	.
O=C(CCCN1C(=O)/C(=C/c2ccco2)SC1=S)Nc1cccc(C(=O)O)c1	-	-	-	67.9	-	-	45.4	17.0
COC(=O)c1sc(N2C(=O)C(O)=C(C(=O)c3ccc(C)o3)C2c2cccs2)nc1C (stereo not drawn)	-	-	-	48	-	-	48	17
O=C(NNc1nc2ccc(Cl)cc2s1)c1cc(-c2cccs2)nc2ccccc12	-	-	-	54.8	-	-	50.3	24.6
COC(=O)[C@]12CCCCC=C1N(CCc1ccc(OC)c(OC)c1)C(=O)[C@H](CC(=O)N1CCOCC1)C2	.	.	.	-	.	.	.	.
Cc1ccccc1S(=O)(=O)NC(=O)C1(C)CCN1C(=O)CCc1ccc(Cl)cc1Cl (stereo not drawn)	.	.	.	43.7	.	.	-	6.1
Cc1cc(NS(=O)(=O)c2ccc(NC(=O)/C=C/c3ccccc3)cc2)nc(C)n1	-	.	-	-	.	-	.	.
COc1ccc(Cl)cc1NC(=S)N(Cc1ccc(C(=O)O)cc1)Cc1ccc(OC)c(OC)c1	-	-	-	50	-	-	48	15
N#Cc1c(-c2ccccc2)cc(-c2ccccc2)nc1SCCC(=O)O	-	-	-	61	-	-	66	28	dCAG dye DR=-
COc1ccc(CC(=O)NNS(=O)(=O)c2ccccc2)cc1OC	-	-	-	-	-	-	.	.
CCc1nnc(NS(=O)(=O)c2ccc(N/C=C\C(=O)c3cccc(OC)c3)cc2)s1	-	-	-	49	-	-	63	28
COc1ccc(CN(C)S(=O)(=O)c2nnc(NC(=O)c3cccc(OC)c3)s2)cc1	-	-	-	67	-	-	58	23
N#C/C(N=Nc1ccccc1O)=N\Nc1ccccc1O	36	-	41	57	-	50	74	29
O=C1NC(=S)S/C1=C\c1ccc(SCc2ccccc2)o1	71	-	-	82	-	-	79	43
COc1ccc(-c2c(Cc3ccccc3)nc(NC(=O)c3ccccc3)n2Cc2ccccc2)cc1	.	.	.	-	.	.	.	.
O=C(NCc1ccco1)c1ccc(S(=O)(=O)N2CCOCC2)cc1	-	-	-	-	-	-	.	.
CC(=NN1CCN(Cc2ccccc2Cl)CC1)c1ccc(O)cc1	.	.	.	-	.	.	.	.
O=C(NCc1ccccc1)C(c1ccccc1F)n1c(=O)c(-c2cc3ccccc3[nH]2)nc2ccccc21 (stereo not drawn)	.	.	.	-	.	.	.	.
CC(COc1ccc(S(C)(=O)=O)cc1)CN1CCC(C(O)(c2ccccc2)c2ccccc2)CC1 (stereo not drawn)	.	.	.	-	.	.	.	.
O=C1NC(=S)N(C(=O)c2ccc(F)cc2)/C1=C/c1ccccc1	-	-	-	36	-	-	65	24
CCc1ccc(N=C2NC(=O)/C(=C/c3cc(Br)c(OCC(=O)O)c(OC)c3)S2)cc1	-	-	-	57	-	-	56	19

Screening data as filed in PubChem.
